Where “and” joins values, the source holds several entries; their conditions need not be identical. Equal entries are not always repeated. Calls of active or inactive are those of the source. Rule for the calls: active = hit-call score of the fitted dose curve at least 0.9, where 1 is the maximum; inactive = score below 0.9.
Legend:
Settings in all cases: primary human HUVEC with PBMC; actives raise or lower the signal
[1] = read-out: Monocyte Chemoattractant Protein-1 (MCP1), CCL2 (gene 6347); experiment: BSK_LPS_MCP1: BioMAP Diversity Plus: LPS Assay for Monocyte Chemoattractant Protein-1 (MCP1) Biomarker Activity (AID 2283081);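 for AC50: secreted MCP-1 protein quantified by ELISA in culture supernatant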
Method in brief: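 Human umbilical vein endothelial cells co-cultured with PBMC, LPS-stimulated; secreted MCP-1 measured by ELISA 24 h after compound addition. Bidirectional curve fitting against DMSO baseline; SRB total-protein staining in parallel cultures for cytotoxicity.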

[2] = BSK_LPS_PGE2: BioMAP Diversity Plus: LPS Assay for Prostaglandin E2 (PGE2) Biomarker Activity (AID 2283082);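 for AC50: secreted prostaglandin E2 measured by ELISA in LPS-stimulated co-culture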
Method in brief: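 ELISA read-out of PGE2 from human umbilical vein endothelial cells co-cultured with peripheral blood mononuclear cells under LPS, 24 h post-dose. Gain or loss of signal scored relative to DMSO baseline.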

[3] = read-out: Macrophage colony-stimulating factor (MCSF), CSF1 (gene 1435); experiment: BSK_LPS_MCSF: BioMAP Diversity Plus: LPS Assay for Macrophage colony-stimulating factor (MCSF) Biomarker Activity (AID 2283083)
Method in brief: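 HUVEC–PBMC co-culture, M-CSF measured by ELISA 24 h after chemical dosing. Fitted in both directions relative to DMSO as negative control; overt cytotoxicity assessed by SRB total-protein staining in parallel cultures.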

[4] = read-out: Tissue Factor, F3 (gene 2152); experiment: BSK_LPS_TissueFactor: BioMAP Diversity Plus: LPS Assay for Tissue Factor Biomarker Activity (AID 2283084)
Method in brief: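 Human umbilical vein endothelial cells co-cultured with PBMC were dosed with compound. Cell-surface CD142 was measured by ELISA 24 h later. Activity was fitted bidirectionally against DMSO, with SRB total-protein staining in parallel cultures for cytotoxicity.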

[5] = read-out: Tumor necrosis factor (Homo sapiens) (UniProt P01375); experiment: BSK_LPS_TNFa: BioMAP Diversity Plus: LPS Assay for Tumour Necrosis Factor alpha (TNFa) Biomarker Activity (AID 2283085);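 for AC50: TNFa protein level quantified by ELISA in the co-culture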
Method in brief: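 HUVEC/PBMC co-culture, LPS-stimulated; 24 h post-dose; TNFa by ELISA; gain or loss of signal fitted bidirectionally vs DMSO baseline.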

[6] = read-out: Vascular cell adhesion molecule 1 (VCAM1), VCAM1 (gene 7412); experiment: BSK_LPS_VCAM1: BioMAP Diversity Plus: LPS Assay for Vascular cell adhesion molecule 1 (VCAM1) Biomarker Activity (AID 2283086)
Method in brief: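 ELISA read-out of VCAM-1 at 24 h post-dosing in an LPS-driven HUVEC/PBMC primary human co-culture; gain or loss of signal fitted bidirectionally against DMSO baseline. Cytotoxicity tracked in parallel cultures by SRB total-protein staining.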

CD38, CD38 (gene 952) = experiment: BSK_SAg_CD38: BioMAP Diversity Plus: SAg Assay for CD38 Biomarker Activity (AID 2283087)
Method in brief: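 Measures CD38 on a human endothelial/PBMC co-culture driven by SEB and TSST-1, 24 h after compound exposure, using ELISA with fluorescence detection; DMSO defines baseline for bidirectional curve fitting.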

CD40, CD40 (gene 958) = experiment: BSK_SAg_CD40: BioMAP Diversity Plus: SAg Assay for CD40 Biomarker Activity (AID 2283088)
Method in brief: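 HUVEC plus PBMC co-culture, superantigen-activated, with CD40 read by ELISA 24 h after dosing. Curves fitted in both directions against DMSO. Overt cytotoxicity checked by parallel SRB total-protein staining.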

CD69, CD69 (gene 969) = experiment: BSK_SAg_CD69: BioMAP Diversity Plus: SAg Assay for CD69 Biomarker Activity (AID 2283089);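 for AC50: cell surface CD69 protein quantified by ELISA with fluorescence detection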
Method in brief: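 Endothelial/PBMC co-culture; chemical added; 24 h incubation; CD69 ELISA with fluorescence detection; bidirectional fit vs DMSO.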

[7] = read-out: Monocyte Chemoattractant Protein-1 (MCP1), CCL2 (gene 6347); experiment: BSK_SAg_MCP1: BioMAP Diversity Plus: SAg Assay for Monocyte Chemoattractant Protein-1 (MCP1) Biomarker Activity (AID 2283090)
Method in brief: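 Values derive from bidirectional fitting of ELISA-measured MCP1 against DMSO controls. Readings were taken 24 h after dosing human vascular endothelial cells co-cultured with peripheral blood mononuclear cells under superantigen stimulation.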

Measured: AC50

Tumor necrosis factor (Homo sapiens), sequence (P01375 whole entry, looked up): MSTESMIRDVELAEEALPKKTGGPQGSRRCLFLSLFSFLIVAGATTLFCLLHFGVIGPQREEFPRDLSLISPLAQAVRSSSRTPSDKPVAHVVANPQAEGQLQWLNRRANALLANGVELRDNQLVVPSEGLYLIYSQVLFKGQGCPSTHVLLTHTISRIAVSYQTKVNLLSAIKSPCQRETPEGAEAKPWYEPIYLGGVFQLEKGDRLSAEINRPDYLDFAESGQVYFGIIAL

O=C(O)COc1ccc(Cl)cc1Cl
inactive: all assays above

CCc1ccc(C(=O)NN(C(=O)c2cc(C)cc(C)c2)C(C)(C)C)cc1
active: [2] 20 µM | [5] 14.2 µM | CD38, CD38 (gene 952) 30.6 µM | CD69, CD69 (gene 969) 13.5 µM
not listed: [7]
inactive: all other assays above

Cc1cc(C)nc(NC(=O)NS(=O)(=O)c2ccccc2C(=O)OC2COC2)n1
active: [3] 0.331 µM
inactive: all other assays above

O=C(O)CCCOc1ccc(Cl)cc1Cl
active: [2] 15.2 µM
not listed: [7]
inactive: all other assays above

CCC(C)(NC(=O)c1cc(Cl)c(C)c(Cl)c1)C(=O)CCl (centres undefined)
active: [1] 12.2 µM | [3] 13 µM | [4] 5.21 µM | [5] 12.3 µM | [6] 8.9 µM | CD38, CD38 (gene 952) 6.39 µM | CD40, CD40 (gene 958) 7.22 µM | CD69, CD69 (gene 969) 14.3 µM | [7] 10.3 µM
inactive: [2]

COC(=O)c1ccccc1CS(=O)(=O)NC(=O)Nc1nc(OC)cc(OC)n1
active: CD69, CD69 (gene 969) 5.03 µM
inactive: all other assays above

[2H]C1([2H])[n+]2ccccc2-c2cccc[n+]2C1([2H])[2H]
not listed: [7]
inactive: all other assays above

C#CCN1C(=O)COc2cc(F)c(N3C(=O)C4=C(CCCC4)C3=O)cc21
active: CD38, CD38 (gene 952) 14.2 µM
not listed: [7]
inactive: all other assays above

CNC(=O)/C=C(\C)OP(=O)(OC)OC
inactive: all assays above

CCC(C)(C)C(=O)OC1=C(c2ccc(Cl)cc2Cl)C(=O)OC12CCCCC2
active: [1] 31.2 µM | [3] 17.5 µM | [4] 14.1 µM | [5] 32.5 µM | [6] 24.4 µM | CD38, CD38 (gene 952) 10.3 µM | CD40, CD40 (gene 958) 10.6 µM | CD69, CD69 (gene 969) 14.9 µM
inactive: [2]

COC(=O)c1ccccc1S(=O)(=O)NC(=O)N(C)c1nc(C)nc(OC)n1
not listed: [7]
inactive: all other assays above

CCOC1Oc2ccc(OS(C)(=O)=O)cc2C1(C)C (centres undefined)
active: CD69, CD69 (gene 969) 18.4 µM
inactive: all other assays above

CCOc1nc(NC)nc(NC(=O)NS(=O)(=O)c2ccccc2C(=O)OC)n1
inactive: all assays above

COP(=S)(OC)Oc1ccc([N+](=O)[O-])cc1
inactive: [1] | [4] | [5] | [6]
active: [2] 14.6 µM | [3] 15.4 µM | CD38, CD38 (gene 952) 20 µM | CD40, CD40 (gene 958) 13.8 µM | CD69, CD69 (gene 969) 15.5 µM | [7] 14.5 µM

COc1cc(OC)nc(NC(=O)NS(=O)(=O)c2cc(NC=O)ccc2C(=O)N(C)C)n1
not listed: [7]
inactive: all other assays above

COP(=O)(OC)OC=C(Cl)Cl
active: [3] 20 µM | [5] 4.96 µM | [6] 30.1 µM
not listed: [7]
inactive: all other assays above

CCCN(CCC)c1c([N+](=O)[O-])cc(C(F)(F)F)cc1[N+](=O)[O-]
inactive: [2] | [4] | [5] | [7]
active: [1] 36.2 µM | [3] 20 µM | [6] 29.3 µM | CD38, CD38 (gene 952) 15.2 µM | CD40, CD40 (gene 958) 29.5 µM | CD69, CD69 (gene 969) 30.2 µM

Oc1ccc(Cl)cc1Cc1ccccc1
active: [1] 32.5 µM [middle of 7 runs] | [3] 29.6 µM [middle of 7 runs] | [4] 33.6 µM [middle of 7 runs] | [5] 32 µM [middle of 7 runs] | [6] 32.5 µM [middle of 6 runs] | CD38, CD38 (gene 952) 33.6 µM [middle of 6 runs] | CD40, CD40 (gene 958) 29.4 µM [middle of 6 runs] | CD69, CD69 (gene 969) 32.7 µM [middle of 7 runs]

N#Cc1c(Cl)c(Cl)c(Cl)c(C#N)c1Cl
active: [1] 1.16 µM | [2] 0.148 µM | [3] 0.924 µM | [4] 0.332 µM | [5] 0.134 µM | [6] 0.773 µM | CD38, CD38 (gene 952) 0.953 µM | CD40, CD40 (gene 958) 0.459 µM | CD69, CD69 (gene 969) 1.35 µM

CCCN(CCOc1c(Cl)cc(Cl)cc1Cl)C(=O)n1ccnc1
active: [2] 0.42 µM | [3] 20 µM | [5] 0.875 µM | CD38, CD38 (gene 952) 30.7 µM | CD40, CD40 (gene 958) 27.8 µM | CD69, CD69 (gene 969) 14.9 µM
inactive: [1] | [4] | [6]

CC[C@H](C)[C@H]1O[C@]2(C=C[C@@H]1C)C[C@@H]1C[C@@H](C/C=C(\C)[C@@H](O[C@H]3C[C@H](OC)[C@@H](O[C@H]4C[C@H](OC)[C@@H](O)[C@H](C)O4)[C@H](C)O3)[C@@H](C)/C=C/C=C3\CO[C@@H]4[C@H](O)C(C)=C[C@@H](C(=O)O1)[C@]34O)O2 (tested in a mixture with another compound)
inactive: [2] | [4]
active: [1] 8.83 µM | [3] 9.77 µM | [5] 10.3 µM | [6] 6.17 µM | CD38, CD38 (gene 952) 7.86 µM | CD40, CD40 (gene 958) 5.74 µM | CD69, CD69 (gene 969) 7.28 µM

COP(=S)(OC)Oc1ccc(SC)c(C)c1
active: [2] 30.1 µM | [3] 15.9 µM
inactive: all other assays above

Oc1cc(Cl)ccc1Oc1ccc(Cl)cc1Cl
active: [1] 19.9 µM [middle of 4 runs] | [2] 6.07 µM [middle of 4 runs] | [3] 18.7 µM [middle of 4 runs] | [4] 28.1 µM and 14.7 µM and 30.3 µM | [5] 31.2 µM [middle of 4 runs] | [6] 25.8 µM [middle of 4 runs] | CD38, CD38 (gene 952) 12.4 µM [middle of 4 runs] | CD40, CD40 (gene 958) 12.9 µM [middle of 4 runs] | CD69, CD69 (gene 969) 13.5 µM and 14.7 µM and 14.4 µM | [7] 12.5 µM [middle of 4 runs]

CC(C)N(C(=O)COc1nnc(C(F)(F)F)s1)c1ccc(F)cc1
active: [5] 12.6 µM
not listed: [7]
inactive: all other assays above

O=C(NC(=O)c1c(F)cccc1F)Nc1ccc(OC(F)(F)C(F)OC(F)(F)F)c(Cl)c1 (centres undefined)
active: CD38, CD38 (gene 952) 16.3 µM
not listed: [7]
inactive: all other assays above

O=C1c2ccccc2C(=O)N1SC(Cl)(Cl)Cl
active: [5] 32 µM
not listed: [7]
inactive: all other assays above

CC(C)OC(=O)Nc1cccc(Cl)c1
active: [2] 6.13 µM
inactive: all other assays above
